Source: PubChem BioAssay (NCI)
Compounds without any hit were thinned out: in the full panel of roughly 83,000, 20% have a hit.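 Testing used 96-well plates and a 48-hour single-concentration exposure. Example: -40 means 40% of the starting cells died.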

Tests used:
Assay in all cases: NCI-60 one-dose screen, 48 h (100 = growth as untreated, 0 = no growth, -100 = all killed)
Conditions in all cases: 10 µM unless noted; active = growth percent below 10; inactive = the rest
[1] = tested on: NCI-H23 lung
[2] = tested on: NCI-H226 lung
[3] = tested on: NCI-H322M lung
[4] = tested on: HOP-62 NSCLC
[5] = tested on: NCI-H460 lung
[6] = tested on: HOP-92 NSCLC
[7] = tested on: NCI-H522 lung
[8] = tested on: A549/ATCC NSCLC
[9] = tested on: 786-0 renal
[10] = tested on: COLO 205 colon
[11] = tested on: DU-145 prostate
[12] = tested on: K-562 leukemia
[13] = tested on: MALME-3M melanoma
[14] = tested on: MDA-MB-231 breast
[15] = tested on: RXF 393 renal
[16] = tested on: SF-268 CNS
[17] = tested on: SF-295 CNS
[18] = tested on: SF-539 CNS
[19] = tested on: UACC-257 melanoma
[20] = tested on: M14 melanoma

Measured: growth

CCOC(OCC)C(=O)c1ccccc1
inactive: [1] 127% | [2] 98.9% | [3] 100% | [4] 98.5% | [5] 99.7% | [6] 41.3% | [7] 85.2% | [8] 90.2% | [9] 107% | [10] 104% | [11] 106% | [12] 109% | [13] 93.8% | [14] 111% | [15] 109% | [16] 99.2% | [17] 113% | [18] 88.2% | [19] 85.9% | [20] 101%

CCNC(=O)OCCc1c2ccccc2nc2ccccc12
inactive: [1] 111% | [2] 106% | [3] 108% | [4] 109% | [5] 108% | [6] 13.4% | [7] 94.3% | [8] 101% | [9] 112% | [10] 124% | [11] 122% | [12] 88.2% | [13] 126% | [14] 119% | [15] 97.4% | [16] 109% | [17] 127% | [18] 109% | [19] 112% | [20] 120%

CC(=O)OC(C)c1cccc(C#N)c1 (stereo not given)
inactive: [1] 103% | [2] 94.7% | [3] 104% | [4] 94.8% | [5] 108% | [6] 91.3% | [7] 103% | [8] 98.6% | [9] 104% | [10] 113% | [11] 108% | [12] 103% | [13] 103% | [14] 108% | [15] 110% | [16] 103% | [17] 102% | [18] 101% | [19] 100% | [20] 97.4%

Clc1ccc(/C=C/c2ccccn2)cc1
inactive: [1] 91.2% | [2] 101% | [3] 107% | [4] 94.7% | [5] 104% | [6] 56.3% | [7] 87.1% | [8] 92.2% | [9] 98.1% | [10] 105% | [11] 109% | [12] 107% | [13] 108% | [14] 98.9% | [15] 116% | [16] 91.3% | [17] 100% | [18] 94.2% | [19] 103% | [20] 101%

CC(C)C(=O)OCCOc1ccc(C(C)(C)C)cc1
inactive: [1] 103% | [2] 99.4% | [3] 101% | [4] 102% | [5] 102% | [6] 97.7% | [7] 84.8% | [8] 88.4% | [9] 101% | [10] 108% | [11] 104% | [12] 103% | [13] 97.3% | [14] 90.5% | [15] 109% | [16] 96.1% | [17] 99.3% | [18] 99.5% | [19] 87.7% | [20] 107%

C=CCS(C)(=O)=O
inactive: [1] 106% | [2] 96.7% | [3] 102% | [4] 87.3% | [5] 105% | [6] 99.4% | [7] 92.8% | [8] 92.9% | [9] 99.4% | [10] 96.5% | [11] 108% | [12] 103% | [13] 121% | [14] 97.9% | [15] 98% | [16] 103% | [17] 93.8% | [18] 96.3% | [19] 89.5% | [20] 95.8%

CN1C(=O)NC(c2ccc(Cl)cc2)(c2ccc(Cl)cc2)C1=O
inactive: [1] 98.2% | [2] 94.1% | [3] 119% | [4] 125% | [5] 111% | [6] 58.4% | [7] 108% | [8] 115% | [9] 106% | [10] 122% | [11] 102% | [12] 70.1% | [13] 108% | [14] 99.8% | [15] 62% | [16] 102% | [17] 102% | [18] 111% | [19] 118% | [20] 100%

O=S(=O)(OCCOS(=O)(=O)c1ccccc1)c1ccccc1
inactive: [1] 95% | [2] 87.6% | [3] 97.6% | [4] 94.9% | [5] 97.6% | [6] 99.5% | [7] 90.5% | [8] 93.3% | [9] 93.5% | [10] 112% | [11] 100% | [12] 96.4% | [13] 86% | [14] 111% | [15] 96% | [16] 92.6% | [17] 102% | [18] 102% | [19] 97.2% | [20] 92.3%

O=Cc1c(O)c2ccccc2[nH]c1=O
inactive: [1] 97.8% | [2] 88.6% | [3] 112% | [4] 102% | [5] 103% | [6] 110% | [7] 94.8% | [8] 90.1% | [9] 104% | [10] 108% | [11] 158% | [12] 111% | [13] 139% | [14] 99.6% | [15] 114% | [16] 110% | [17] 109% | [18] 97.9% | [19] 84.8% | [20] 94.4%
